This is a sample that favours compounds with a hit; in the whole collection about 0.51% have one here.
E coli growth-1 – E. coli V3065 growth inhibition, primary screen, counter-screen for AddAB inhibitor project, absorbance, OD600; inhibition, % at 11.9 µM; AID 449728, 2010; 0.27% of 330,000 active; 18 h;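 active = inhibition above the campaign's mean inhibition across all tested compounds plus 3 SD, cut at about 9.9% in these data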;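 also: uninfected addAB+ strain grown without phage in ampicillin broth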
AddAB inh – growth inhibition of E. coli expressing H. pylori AddAB, primary screen, AddAB inhibitor project, absorbance | AID 435030, 2010 | inhibition, % at 11.9 µM | 0.29% of 330,000 active; in the data active = inhibition above about 12%
phage Ecoli inh – growth loss of phage-infected E. coli, primary screen, RecBCD inhibitor project, absorbance, with phage, HTS | inhibition, % at 11.9 µM | 0.26% of 360,000 active; in the data active = inhibition above about 11%
E coli growth-2 – E. coli growth inhibition, primary screen, OD600. Escherichia coli growth, 23 h; stronger effect = lower value. OD600 absorbance (no concentration beside the values). 0.21% of 330,000 active. AID 1053175, 2014;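 active = OD600 absorbance below the run mean of sample wells minus 3.6 SD, in any replicate, cut at about 0.56 in these data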
Tat transport – E. coli Tat export inhibitors, primary screen, MC4100, TorA-mCherry reporter, fluorescence, single point; inhibition, % at 10 µM; 0.036% of 340,000 active; AID 488895, 2010;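 active = mean replicate inhibition at least 50% and at least half of replicates individually reaching 50%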;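 also: exported cargo escapes ClpAP degradation while cytoplasmic cargo is degraded and loses fluorescence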
AddAB confirm – growth loss of phage-infected E. coli expressing H. pylori AddAB, confirmation, AddAB inhibitor project, absorbance, E. coli V3065, T4 phage, triplicate; shares compounds with AddAB inh; OD; T4 phage with gene 2 nonsense mutations; inhibition, % at 11.9 µM; 64% of 880 active; AID 488942, 2010;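 active = mean inhibition above a set limit taken from the earlier primary screen, cut at about 13% in these data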;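 also: higher means less bacterial growth since AddAB block lets phage replicate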
RecBCD counter – growth loss of RecBCD+ E. coli with mutant T4 phage, counter-screen for AddAB inhibitor project, absorbance, V66 E. coli. 73% of 880 active. OD growth. AID 488955, 2010. shares compounds with AddAB inh. inhibition, % at 11.9 µM;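 active = mean inhibition above the mean of solvent-only control wells plus 3 SD, cut at about 4% in these data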;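 also: optical density read after an 18 h incubation at 37 °C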
Bact viability – bacterial viability inhibition counter-screen, confirmation, counter-screen for AddAB inhibitor project, absorbance | shares compounds with AddAB inh | absorbance (AddAB counterscreen) | inhibition, % at 11.9 µM | 35% of 880 active; in the data active = inhibition above about 25%
Numbers stand for hits; - = inactive; . = no result shown.

SMILES	E coli growth-1	AddAB inh	phage Ecoli inh	E coli growth-2	Tat transport	AddAB confirm	RecBCD counter	Bact viability
Cc1ccc(C(=O)N2CCCC(CCC(=O)NCc3ccccc3F)C2)cn1 (configuration not stated)	-	-	-	-	-	.	.	.
Nc1nn2c(-c3ccccc3)cc(=O)[nH]c2c1N=Nc1ccc(O)cc1	10.3	18.6	-	-	-	26.6	-	-
CCC(C)C1CN=C(N)N1CCCc1cc(OC)c(OC)c(OC)c1 (configuration not stated)	.	.	.	-	.	.	.	.
O=C(NC=NOCc1cccc(C(F)(F)F)c1)N1OCC2COc3ccc4ccccc4c3C21 (configuration not stated)	.	.	.	-	.	.	.	.
O=c1c2ccccc2nc(/C=C/c2ccc([N+](=O)[O-])o2)n1CCCO	20.0	31.1	-	-	-	97.6	10.8	41.2
Cc1ccc2nc(-c3ccccn3)c(Nc3ccccc3C)n2c1	-	-	-	0.502	-	.	.	.
CN(Cc1nc(Cc2ccccc2F)no1)CC1(N2CCOCC2)CCCCC1	-	-	-	-	-	.	.	.
O=C(NCCC1=CCCCC1)C1CCN(C(=O)Cc2ccccc2)CC1	98	98	-	-	-	-	-	-
Cc1ccc(C(=O)N/C(=C\c2ccc(-c3ccc(Br)cc3)o2)C(=O)NCCCN(C)C)cc1	-	-	-	0.5	-	.	.	.
COC(=O)[C@]1(Cc2ccccc2)NC(c2ccc(-c3ccc(Cl)c(Cl)c3)cc2)C2C(=O)N(C)C(=O)C21 (some centres not stated)	.	.	.	-	.	.	.	.
CCn1cc(C(=O)NNC(=O)c2ccc(Cl)cc2)c(=O)c2ccc(C)nc21	-	-	.	0.384	-	.	.	.
C#CCOCCOCCOCCNc1nc(N2CCN(C(=O)C(CCCCN)n3cc(C(N)CC(C)C)nn3)CC2)nc(N2CCN(C(=O)C(CCC(=O)O)n3cc(C(N)C(C)CC)nn3)CC2)n1 (configuration not stated)	.	.	.	-	.	.	.	.
c1ccc(Nc2nc(NCc3ccco3)c3ccccc3n2)cc1	-	-	-	0.31	-	.	.	.
CC(Nc1c([N+](=O)[O-])c(=O)oc2ccccc12)C(Cl)c1ccccc1 (configuration not stated)	-	-	-	-	-	.	.	.
COc1ccc(C2CC(=O)C=C(c3ccc(Cl)c(C(F)(F)F)c3)C2)cc1OC (configuration not stated)	.	.	.	-	.	.	.	.
COC(=O)c1cc(NC(=O)Nc2cccc(Cl)c2)ccc1Cl	-	-	12	-	-	.	.	.
C=CCNC(=S)N1CCC(C(=O)c2ccc(OC)cc2)CC1	-	-	-	-	-	.	.	.
Cn1c([N+](=O)[O-])cnc1COC(N)=O	17	26	-	-	-	79	5.2	57
CCC1=C(OC(=O)N(CC)CC)N2C(=O)OC(=NCC3CC3)[C@]2(C)C2C1=CCC1C(=O)NC(=O)C12 (some centres not stated)	.	.	.	-	.	.	.	.
CCn1cc(C(=O)NCCc2ccccc2)c(=O)c2cc(F)c(N3CCN(C)CC3)cc21	13.2	20.8	-	-	-	70.7	-	-
S=C(NCC1CCCCC1)Nc1ccc(Oc2ccccc2)cc1	-	-	-	-	-	.	.	.
CCOC(=O)C1(Cc2cccc(OC)c2)CCN(CC=Cc2ccc(OC)cc2)CC1	.	.	.	-	.	.	.	.
C#Cc1ccc(C2C=C(C(=O)NC3CC3)OC(OCC)C2CCCO)cc1 (configuration not stated)	.	.	.	-	.	.	.	.
COc1ccc(C2=NN(c3nc4ccccc4s3)C(=O)C2=CN(C)C)cc1	.	.	.	-	.	.	.	.
CCN1CC2C3C(=O)N(Cc4ccccc4)C(=O)C3[C@](Cc3ccccc3)(C1=O)N2C(=O)c1ccc(C(C)(C)C)cc1 (some centres not stated)	.	.	.	-	.	.	.	.
SMILES	E coli growth-1	AddAB inh	phage Ecoli inh	E coli growth-2	Tat transport	AddAB confirm	RecBCD counter	Bact viability
CC(=O)NC(CC(=O)N(C)Cc1c(F)cccc1Cl)c1ccccc1 (configuration not stated)	-	-	-	-	-	.	.	.
COc1ccc(C2C(=C(O)c3ccc4c(c3)CC(C)O4)C(=O)C(=O)N2CCN2CCOCC2)cc1 (configuration not stated)	.	.	.	-	.	.	.	.
C/C(=N\OCc1nc2ccccc2c(=O)n1/N=C/c1cc(C)cc([N+](=O)[O-])c1O)c1ccccc1	-	-	-	.	-	.	.	.
CC(=C(CCO)SSCC1CCCO1)N(C=O)Cc1cnc(C)nc1N (configuration not stated)	.	.	.	-	.	.	.	.
CC(NC(=O)c1nc[nH]c1C(=O)NCCCCCN)C(=O)OCc1ccccc1 (configuration not stated)	.	.	.	-	.	.	.	.
CC(C)n1ncc2c(C(=O)O)cc(C3CC3)nc21	-	-	-	-	-	.	.	.
O=C(COC(=O)c1ccc([N+](=O)[O-])s1)c1ccc[nH]1	-	12.4	-	.	-	67.8	-	-
Cc1nc2sc(C(c3ccco3)N3CCN(C(c4ccccc4)c4ccccc4)CC3)c(O)n2n1 (configuration not stated)	22.2	37.4	-	-	-	-	-	-
Oc1ccc(CN2CCN(c3ccccc3)CC2)c2cccnc12	-	-	.	-	-	.	.	.
CC1COC(=O)C(NC(=O)OCC2c3ccccc3-c3ccccc32)CC=CCC(CC(=O)NCCO)C(=O)N1 (configuration not stated)	.	.	.	-	.	.	.	.
Cc1ccc(C(=O)Nc2nnc(-c3ccco3)o2)cc1C	-	-	-	-	-	.	.	.
O=C(NN1C(=O)CSC1=S)C(=O)NN1C(=O)CSC1=S	12.1	12.4	12.9	-	-	33.6	16.0	28.2
c1ccc(-c2cc3c(ccc4nonc43)nn2)cc1	-	-	-	-	-	.	.	.
Cc1ccc(S(=O)(=O)CCC(=O)Nc2ccc(S(=O)(=O)N(C)C)cc2)cc1	96	97	.	-	.	-	-	-
CCC(C)NC(=O)c1cn(CC)c2cc(N3CCN(C(=O)c4ccco4)CC3)c(F)cc2c1=O (configuration not stated)	11.5	18.3	-	-	-	96.4	-	-
Cc1c(Cl)cccc1NC(=S)NCc1ccccc1Cl	-	18.0	-	-	-	17.4	22.5	-
O=C(Nc1ccc(C2=NCCN2)cc1)c1ccc(C(=O)Nc2ccc(C3=NCCN3)cc2)c([N+](=O)[O-])c1	24.6	27.2	-	.	63.5	86.1	28.9	28.4
COc1ccc(OC)c(C2CC(=O)C(C)C(c3cc(OC)ccc3OC)N2)c1 (configuration not stated)	11	13	-	-	-	-	-	-
O=C(O)CN1C(=O)/C(=C\c2cc([N+](=O)[O-])ccc2OCc2ccccc2Cl)SC1=S	-	-	-	0.54	-	.	.	.
COc1cc(NS(=O)(=O)c2ccc(NC(=O)c3ccco3)cc2)nc(OC)n1	-	62.5	-	-	-	-	-	-
Cc1cc(SCC(=O)N/N=C/c2ccc(O)c(O)c2O)c(C)cc1Br	17.8	16.1	16.7	.	-	-	10.3	-

Assay outcomes deposited in PubChem BioAssay by several laboratories.
